# Test results: PubChem BioAssay (NCATS)
# Inconclusive results are not listed. Activity calls are given as the source filed them. Calls follow the shape of the dose curve; as a rule, active = well fitted cell-killing curve with a large enough effect; inconclusive = small, poorly fitted or top-dose-only effect; inactive = flat fitted curve, though single readings scatter.
# Experiment: Cell Viability - LYMP2-025 (AID 976);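 also: plate controls were DMSO only for no effect and tetraoctylammonium bromide control for full effect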
# Settings: LYMP2-025 lymphoblastoid cell viability; series mostly up to 92.2 µM; activity change, negative = cytotoxicity: at the top concentration
# How it was run: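 Human lymphoblastoid LYMP2-025 cells, 2500/well, exposed 24 h at 37 C in complete medium in 1536-well qHTS. Viability as cellular ATP by CellTiter-Glo luminescence; AC50 from Hill fits of concentration-response data.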
row,Compound,"activity change, negative = cytotoxicity"
1,CC(C#N)CCC#N (stereo not given),-1.11% (inactive)
2,Nc1cc(Cl)ccc1Cl,-5.43% (inactive)
3,Nc1cccc(Cl)c1,-1.67% (inactive)
4,ClCc1ccccc1,-2.65% (inactive)
5,CCC/C=N/O,-3.65% (inactive)
6,COc1c(C(C)(C)C)cc([N+](=O)[O-])c(C)c1[N+](=O)[O-],-9.65% (inactive)
7,O=S(=O)(Cl)c1ccccc1,2.3% (inactive)
8,C=CCOCC1CO1 (stereo not given),0.302% (inactive)
9,c1ccoc1,-7.87% (inactive)
10,Clc1ccccc1,-2.15% (inactive)
11,ClC(Cl)(Cl)C(Cl)(Cl)Cl,-6.55% (inactive)
12,CCOC(=O)C1OC1(C)c1ccccc1 (stereo not given),-5.6% (inactive)
13,C/C=C/CC#N,-1.34% (inactive)
14,ClC(Cl)C(Cl)Cl,-6.35% (inactive)
15,C=CCCl,-18.7% (inactive)
16,Oc1c(Cl)cccc1Cl,-8.17% (inactive)
17,Brc1cccc(-c2ccccc2)c1,-2.63% (inactive)
18,C=CCO,-10.9% (inactive)
19,OCCCCO,-13.6% (inactive)
20,Nn1cnnc1,0.186% (inactive)

row,Compound,"activity change, negative = cytotoxicity"
1,BrCCc1ccccc1,-9.7% (inactive)
2,Cc1ccccc1[N+](=O)[O-],-12% (inactive)
3,CCCCOC(=O)c1ccccc1N,-13.4% (inactive)
4,Clc1cc(Cl)c(Cl)c(Cl)c1,-17% (inactive)
5,Cc1ccc(N)c(C)c1,-2.51% (inactive)
6,C1CC2OC2CC1C1CO1 (stereo not given),-0.0782% (inactive)
7,CN(C)C(=O)Cl,-29.3% (inactive)
8,CC(=O)NNc1ccccc1,-0.541% (inactive)
9,Cc1ccc(N=C=O)cc1N=C=O,-11.3% (inactive)
10,O=C(Cl)OCc1ccccc1,-7.98% (inactive)
11,C=CC(=O)OC,2.23% (inactive)
12,CCN(CC)N=O,-11.2% (inactive)
13,OCC(Cl)CCl (stereo not given),-3.97% (inactive)
14,CC(C)CON=O,-7.96% (inactive)
15,CC[N+](=O)[O-],-1.27% (inactive)
16,CC(C)(Cl)[N+](=O)[O-],-9.72% (inactive)
17,C[N+](=O)[O-],-13.5% (inactive)
18,CC(C)OC(=O)Cc1ccccc1,-6.01% (inactive)
19,ClCC(Br)CBr (stereo not given),-7.8% (inactive)

# Experiment: Cell Viability - LYMP2-002 (AID 977);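 also: compound exposure lasted 24 h at 37 °C; plate controls were DMSO only for no effect and 92 µM tetraoctylammonium bromide for full effect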
# Settings: LYMP2-002 lymphoblastoid cell viability, qHTS; series mostly up to 92.2 µM; activity change, negative = cytotoxic: at the top concentration
# How it was run: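 Cytotoxicity is scored as concentration-dependent loss of cellular ATP in a human lymphoblastoid line after 24 hr compound treatment at 37 C. AC50 is obtained by modelling concentration-response data with the Hill equation.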
row,Compound,"activity change, negative = cytotoxic"
1,CC(C#N)CCC#N (stereo not given),2.95% (inactive)
2,Nc1cc(Cl)ccc1Cl,-2.38% (inactive)
3,Nc1cccc(Cl)c1,-11.5% (inactive)
4,ClCc1ccccc1,-12.6% (inactive)
5,CCC/C=N/O,-1.62% (inactive)
6,COc1c(C(C)(C)C)cc([N+](=O)[O-])c(C)c1[N+](=O)[O-],-0.617% (inactive)
7,O=S(=O)(Cl)c1ccccc1,-0.456% (inactive)
8,c1ccoc1,17% (inactive)
9,Clc1ccccc1,17.3% (inactive)
10,ClC(Cl)(Cl)C(Cl)(Cl)Cl,1.92% (inactive)
11,CCOC(=O)C1OC1(C)c1ccccc1 (stereo not given),-1.57% (inactive)
12,C/C=C/CC#N,4.41% (inactive)
13,ClC(Cl)C(Cl)Cl,7.3% (inactive)
14,C=CCCl,3.11% (inactive)
15,Oc1c(Cl)cccc1Cl,-8.11% (inactive)
16,Brc1cccc(-c2ccccc2)c1,-9.72% (inactive)
17,C=CCO,-0.926% (inactive)

row,Compound,"activity change, negative = cytotoxic"
1,OCCCCO,-0.228% (inactive)
2,Nn1cnnc1,-9.63% (inactive)
3,BrCCc1ccccc1,-0.487% (inactive)
4,CCCCOC(=O)c1ccccc1N,4.69% (inactive)
5,Clc1cc(Cl)c(Cl)c(Cl)c1,-1.88% (inactive)
6,Cc1ccc(N)c(C)c1,-8.43% (inactive)
7,C1CC2OC2CC1C1CO1 (stereo not given),-3% (inactive)
8,CN(C)C(=O)Cl,-16.1% (inactive)
9,CC(=O)NNc1ccccc1,-11% (inactive)
10,O=C(Cl)OCc1ccccc1,-1.36% (inactive)
11,OCC(Cl)CCl (stereo not given),-1.2% (inactive)
12,CC(C)CON=O,-6.9% (inactive)
13,CC[N+](=O)[O-],-7.44% (inactive)
14,CC(C)(Cl)[N+](=O)[O-],-13.2% (inactive)
15,CC(C)OC(=O)Cc1ccccc1,-1.02% (inactive)
16,ClCC(Br)CBr (stereo not given),-0.169% (inactive)

# Experiment: Cell Viability - LYMP2-006 (AID 978); also: % is scaled to controls: 0 for no effect and ±100 for the full control effect; nearly all actives have a fitted effect of over 60% in size
# Settings: LYMP2-006 lymphoblastoid cell viability, qHTS; series mostly up to 92.2 µM; activity change, negative = cytotoxicity: at the top concentration
# How it was run: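 Potency values are Hill-fit AC50s for decreases in intracellular ATP (CellTiter-Glo luminescence). LYMP2-006 lymphoblastoid cells, 2500 per well, were exposed to compound in complete culture medium for 24 hr at 37 C.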
row,Compound,"activity change, negative = cytotoxicity"
1,CC(C#N)CCC#N (stereo not given),7.3% (inactive)
2,Nc1cc(Cl)ccc1Cl,-11.6% (inactive)
3,Nc1cccc(Cl)c1,8.2% (inactive)
4,ClCc1ccccc1,-11.1% (inactive)
5,CCC/C=N/O,-0.895% (inactive)
6,COc1c(C(C)(C)C)cc([N+](=O)[O-])c(C)c1[N+](=O)[O-],-1.44% (inactive)
7,O=S(=O)(Cl)c1ccccc1,-9.15% (inactive)
8,C=CCOCC1CO1 (stereo not given),8.57% (inactive)
9,c1ccoc1,3.86% (inactive)
10,Clc1ccccc1,14.7% (inactive)
11,ClC(Cl)(Cl)C(Cl)(Cl)Cl,9.52% (inactive)
12,CCOC(=O)C1OC1(C)c1ccccc1 (stereo not given),-2.94% (inactive)
13,C/C=C/CC#N,-4.73% (inactive)
14,ClC(Cl)C(Cl)Cl,12.1% (inactive)
15,C=CCCl,-2.35% (inactive)
16,Oc1c(Cl)cccc1Cl,0.0192% (inactive)
17,Brc1cccc(-c2ccccc2)c1,-3.22% (inactive)
18,C=CCO,-9.38% (inactive)
19,OCCCCO,6.69% (inactive)
20,Nn1cnnc1,0.0617% (inactive)

row,Compound,"activity change, negative = cytotoxicity"
1,BrCCc1ccccc1,-1.69% (inactive)
2,Cc1ccccc1[N+](=O)[O-],-17.5% (inactive)
3,CCCCOC(=O)c1ccccc1N,0.258% (inactive)
4,Clc1cc(Cl)c(Cl)c(Cl)c1,-15.4% (inactive)
5,Cc1ccc(N)c(C)c1,-2.59% (inactive)
6,C1CC2OC2CC1C1CO1 (stereo not given),7.48% (inactive)
7,CN(C)C(=O)Cl,-15.9% (inactive)
8,CC(=O)NNc1ccccc1,-22% (inactive)
9,Cc1ccc(N=C=O)cc1N=C=O,-13.9% (inactive)
10,O=C(Cl)OCc1ccccc1,-5.69% (inactive)
11,C=CC(=O)OC,-1.88% (inactive)
12,CCN(CC)N=O,8.21% (inactive)
13,OCC(Cl)CCl (stereo not given),1.08% (inactive)
14,CC(C)CON=O,-5.98% (inactive)
15,CC[N+](=O)[O-],-3.25% (inactive)
16,CC(C)(Cl)[N+](=O)[O-],-1.6% (inactive)
17,C[N+](=O)[O-],-1.46% (inactive)
18,CC(C)OC(=O)Cc1ccccc1,5.67% (inactive)
19,ClCC(Br)CBr (stereo not given),7.52% (inactive)

# Experiment: Cell Viability - LYMP2-007 (AID 979);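 also: cells exposed to compound for 24 h before reading; 0% = DMSO only and the negative end = 92 µM tetraoctylammonium bromide; nearly all actives have a fitted effect of over 60% in size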
# Settings: LYMP2-007 lymphoblastoid cell viability; series mostly up to 92.2 µM; activity change, negative = cytotoxicity: at the top concentration
# How it was run: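 Human lymphoblastoid LYMP2-007 cells (2500/well) preincubated 5 h at 37 C, then treated 24 h at 37 C in complete medium. Viability by CellTiter-Glo ATP luminescence after 30 min at room temperature; AC50 from Hill fits.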
row,Compound,"activity change, negative = cytotoxicity"
1,CC(C#N)CCC#N (stereo not given),-2.22% (inactive)
2,Nc1cc(Cl)ccc1Cl,-11.4% (inactive)
3,Nc1cccc(Cl)c1,-4.07% (inactive)
4,ClCc1ccccc1,-2.66% (inactive)
5,CCC/C=N/O,5.4% (inactive)
6,COc1c(C(C)(C)C)cc([N+](=O)[O-])c(C)c1[N+](=O)[O-],-0.731% (inactive)
7,O=S(=O)(Cl)c1ccccc1,1.83% (inactive)
8,C=CCOCC1CO1 (stereo not given),0.469% (inactive)
9,c1ccoc1,2.67% (inactive)
10,Clc1ccccc1,1.04% (inactive)
11,ClC(Cl)(Cl)C(Cl)(Cl)Cl,-9.11% (inactive)
12,CCOC(=O)C1OC1(C)c1ccccc1 (stereo not given),6.55% (inactive)
13,C/C=C/CC#N,1.85% (inactive)
14,ClC(Cl)C(Cl)Cl,0.114% (inactive)
15,C=CCCl,-3.59% (inactive)
16,Oc1c(Cl)cccc1Cl,-2.67% (inactive)
17,Brc1cccc(-c2ccccc2)c1,5.14% (inactive)
18,C=CCO,-2.34% (inactive)
19,OCCCCO,7.24% (inactive)
20,Nn1cnnc1,-1.76% (inactive)

row,Compound,"activity change, negative = cytotoxicity"
1,BrCCc1ccccc1,-0.528% (inactive)
2,Cc1ccccc1[N+](=O)[O-],2.33% (inactive)
3,CCCCOC(=O)c1ccccc1N,-3.75% (inactive)
4,Clc1cc(Cl)c(Cl)c(Cl)c1,6.1% (inactive)
5,Cc1ccc(N)c(C)c1,-10.4% (inactive)
6,C1CC2OC2CC1C1CO1 (stereo not given),-1.24% (inactive)
7,CN(C)C(=O)Cl,-3.4% (inactive)
8,CC(=O)NNc1ccccc1,-1.6% (inactive)
9,Cc1ccc(N=C=O)cc1N=C=O,-2.37% (inactive)
10,O=C(Cl)OCc1ccccc1,-0.843% (inactive)
11,C=CC(=O)OC,9.11% (inactive)
12,CCN(CC)N=O,1.75% (inactive)
13,OCC(Cl)CCl (stereo not given),-11% (inactive)
14,CC(C)CON=O,0.375% (inactive)
15,CC[N+](=O)[O-],-2.73% (inactive)
16,CC(C)(Cl)[N+](=O)[O-],7.49% (inactive)
17,C[N+](=O)[O-],3.7% (inactive)
18,CC(C)OC(=O)Cc1ccccc1,5.14% (inactive)
19,ClCC(Br)CBr (stereo not given),-1.24% (inactive)
